Source: article PMC10668032, “Altered binding affinity of SIX1-Q177R correlates with enhanced WNT5A and WNT pathway effector expression in Wilms tumor”
The full ranking holds about 33,000 sequences; the median of “e-score” is about -0.053, and the highest 2% start at about 0.38. Shown is part of a subset that was picked to be rich in the highest values.

molecular target: T1, SIX1 homeodomain (reference allele) (human, UniProt Q15475 108-198); test: universal protein binding microarray; Universal all-10-mer PBM (8x60K, AMADID 030236), 300 nM GST-tagged protein, Alexa Fluor 488 anti-GST; buffer, salt, pH and temperature not stated (as in Berger); high values mean tight binding; settings: protein: ivt; tags: N-terminal GST; dsDNA, one strand shown
T1 sequence: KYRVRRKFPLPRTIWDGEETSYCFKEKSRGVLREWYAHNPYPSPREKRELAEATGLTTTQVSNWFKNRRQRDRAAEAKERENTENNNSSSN
In short: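 Binding of GST-tagged homeodomains is given as 8-mer E-scores from the Universal PBM Analysis Suite. The proteins were produced by in vitro transcription/translation, quantified by anti-GST western blot against a recombinant GST standard curve, and applied in duplicate at 300 nM final concentration to universal 'all 10-mer' protein binding microarrays (8×60K format).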

Point of comparison: ATGGATCC, binding signal 0.362 ± 0.0547 E-score. Against it:
- ATCAGTCA — lower, 0.2227 ± 0.00177 E-score
- AGGGATCA — higher, 0.4493 ± 0.00351 E-score
- AGAGATCG — lower, 0.25548 ± 0.000134 E-score
- CGGGATGA — lower, 0.159 ± 0.0157 E-score
- CGGGATTA — lower, 0.263 ± 0.0233 E-score
- AGGGATCG — within error, 0.386 ± 0.0182 E-score
- CGGGATCA — within error, 0.417 ± 0.0124 E-score
- AGGGATGA — lower, 0.176 ± 0.025 E-score
- GGGGATCA — higher, 0.4469 ± 0.0011 E-score
- GGGGATTA — within error, 0.302 ± 0.0187 E-score
- GGGGATGA — lower, 0.267 ± 0.0256 E-score
- AGGGATTA — within error, 0.305 ± 0.032 E-score
- AGGGATTG — lower, 0.203 ± 0.0478 E-score
- CAGCGATC — lower, 0.265 ± 0.0201 E-score
- ATTATGTG — lower, 0.171 ± 0.0412 E-score
- ATACTCGC — within error, 0.34 ± 0.069 E-score
- CTATACGC — lower, 0.215 ± 0.0251 E-score
- CGATCTGC — lower, 0.209 ± 0.00856 E-score
- CAGATTAC — lower, 0.187 ± 0.0577 E-score
- GATTATGC — within error, 0.265 ± 0.0543 E-score
- CCCATCTC — within error, 0.292 ± 0.0209 E-score
- ACACCTTG — lower, 0.186 ± 0.0328 E-score
- AAGGATCC — within error, 0.35 ± 0.0205 E-score
- CTGGATCC — within error, 0.351 ± 0.0527 E-score
- CGGGATCC — within error, 0.393 ± 0.0513 E-score
- AGGGATCC — within error, 0.386 ± 0.0382 E-score
- CAGGATCC — within error, 0.354 ± 0.0257 E-score
- ATTCGATA — within error, 0.302 ± 0.0451 E-score
- ATCAAAAA — lower, 0.153 ± 0.0897 E-score
- ATCTAATA — lower, 0.237 ± 0.0442 E-score
- AACACCCC — lower, 0.268 ± 0.0366 E-score
- CACACCCC — within error, 0.26 ± 0.0792 E-score
- TACACCCA — within error, 0.341 ± 0.0149 E-score
- GACACCCA — within error, 0.396 ± 0.0322 E-score
- GACACCCC — higher, 0.436 ± 0.0137 E-score
- GACACCAA — within error, 0.364 ± 0.0101 E-score
- GATTATAC — within error, 0.34 ± 0.0371 E-score
- GCCGATCA — lower, 0.229 ± 0.0129 E-score
- ATAGCCCC — lower, 0.181 ± 0.0335 E-score
- TATCAGAA — within error, 0.354 ± 0.0409 E-score
- TACCTCTA — lower, 0.204 ± 0.0372 E-score
- GGGACACC — within error, 0.341 ± 0.0406 E-score
- AAGACACC — within error, 0.347 ± 0.0269 E-score
- GCGACACC — within error, 0.412 ± 0.0314 E-score
- ACGACACG — lower, 0.156 ± 0.0251 E-score
- CCAACACC — within error, 0.291 ± 0.0364 E-score
- GAGACACC — within error, 0.306 ± 0.032 E-score
- CCGACACC — higher, 0.438 ± 0.013 E-score
- CCGACAGA — lower, 0.195 ± 0.026 E-score
- ACGACACC — within error, 0.432 ± 0.024 E-score
- CTGCTATC — lower, 0.292 ± 0.00957 E-score
- CACACCAG — lower, 0.156 ± 0.0892 E-score
- ACTAATAC — lower, 0.225 ± 0.029 E-score
- GATGTATA — within error, 0.306 ± 0.0136 E-score
- GCTATATA — lower, 0.2534 ± 0.00173 E-score
- GTGATATA — within error, 0.419 ± 0.016 E-score
- CTGATATA — within error, 0.358 ± 0.0287 E-score
- GTGAGATA — within error, 0.388 ± 0.0283 E-score
- GCGATATA — within error, 0.399 ± 0.0347 E-score
- ATGAGATA — within error, 0.262 ± 0.0851 E-score
- TAGATATA — within error, 0.323 ± 0.076 E-score
- CCGATATA — within error, 0.333 ± 0.0187 E-score
- CTTATATC — lower, 0.292 ± 0.0136 E-score
- CTAATATC — within error, 0.339 ± 0.0352 E-score
- CTGATATC — higher, 0.465 ± 0.0148 E-score
- CTGAGATA — within error, 0.248 ± 0.0841 E-score
- ATGAGAAG — lower, 0.176 ± 0.0788 E-score
- ATATGCAG — lower, 0.222 ± 0.0653 E-score
- GATTACGC — lower, 0.225 ± 0.0112 E-score
- ATTGAGTA — lower, 0.192 ± 0.0104 E-score
- AGATCTCC — lower, 0.184 ± 0.0698 E-score
- ATCTGAGA — within error, 0.292 ± 0.0452 E-score
- CATATGAG — lower, 0.19 ± 0.0156 E-score
- GATCGCAC — lower, 0.253 ± 0.0507 E-score
- ATGATATA — within error, 0.414 ± 0.0235 E-score
- ATGATATC — higher, 0.476 ± 0.0196 E-score
- ATTATATG — lower, 0.182 ± 0.0439 E-score
- AAGATATA — within error, 0.28 ± 0.0929 E-score
- ATGATATG — higher, 0.472 ± 0.0175 E-score
- ATTATATA — lower, 0.254 ± 0.0255 E-score
- ATCATATG — within error, 0.281 ± 0.0284 E-score
- ATTATATC — within error, 0.329 ± 0.0838 E-score
- ATAATATC — within error, 0.358 ± 0.0729 E-score
- CTGGCATA — lower, 0.228 ± 0.0218 E-score
- ATCATTCC — within error, 0.291 ± 0.0446 E-score
- GATCAACC — within error, 0.319 ± 0.0399 E-score
- ACGATCAG — lower, 0.1967 ± 0.000827 E-score
- CGGATTTA — lower, 0.196 ± 0.05 E-score
- GATCGCGC — lower, 0.197 ± 0.0401 E-score
- GATCCCCA — within error, 0.387 ± 0.046 E-score
- CATCCCCC — lower, 0.199 ± 0.0656 E-score
- GATCCCAA — lower, 0.275 ± 0.0231 E-score
- TATCCCCA — within error, 0.35 ± 0.00527 E-score
- AATCCCCC — lower, 0.261 ± 0.00738 E-score
- GATCGCCA — lower, 0.211 ± 0.0516 E-score
- GATCCCGC — within error, 0.375 ± 0.0422 E-score
- AATCCCAC — lower, 0.158 ± 0.00675 E-score
- GATCCCCC — higher, 0.47 ± 0.0193 E-score
- GATCCCAC — within error, 0.379 ± 0.0379 E-score
- GATCGCCC — within error, 0.379 ± 0.00824 E-score
- ATCTACAG — lower, 0.152 ± 0.023 E-score
- ACGTATAT — within error, 0.271 ± 0.065 E-score
- ATCTAGAT — within error, 0.26 ± 0.0531 E-score
- CGAGACGA — lower, 0.156 ± 0.029 E-score
- CCGGAGAC — lower, 0.184 ± 0.00939 E-score
- CCCCGATC — within error, 0.346 ± 0.0685 E-score
- ATGAGCTC — lower, 0.166 ± 0.0357 E-score
- GATCCAGC — within error, 0.265 ± 0.0768 E-score
- GATCCTCA — within error, 0.295 ± 0.0129 E-score
- GATCCTCC — within error, 0.381 ± 0.0158 E-score
- GATCCACC — within error, 0.394 ± 0.0435 E-score
- CATCCTCC — lower, 0.153 ± 0.0426 E-score
- GATCCACA — within error, 0.335 ± 0.0765 E-score
- ATCTGTCC — within error, 0.29 ± 0.0606 E-score
- CGAGACAC — lower, 0.176 ± 0.0324 E-score
- CATAGATA — within error, 0.259 ± 0.0781 E-score
- TCACATGA — lower, 0.166 ± 0.0132 E-score
- CAATCCCG — lower, 0.155 ± 0.0636 E-score
- GTATCCCA — within error, 0.388 ± 0.0324 E-score
- ATATCCCG — within error, 0.42 ± 0.0102 E-score
- ATATCCCA — within error, 0.418 ± 0.0119 E-score
- CTATCCCA — lower, 0.257 ± 0.013 E-score
- ATCTCCCG — lower, 0.222 ± 0.0116 E-score
- CAATCCCA — lower, 0.177 ± 0.00991 E-score
- CTATCCCC — within error, 0.321 ± 0.0256 E-score
- ATCTCCCA — lower, 0.238 ± 0.0314 E-score
- GAATCCCA — lower, 0.165 ± 0.0648 E-score
- AAATCCCC — lower, 0.181 ± 0.0853 E-score
- ATATCCCC — higher, 0.457 ± 0.00651 E-score
- ATCAAGGG — within error, 0.258 ± 0.0527 E-score
- GGAGATTA — lower, 0.197 ± 0.0921 E-score
- ATCGGGTC — within error, 0.285 ± 0.0351 E-score
- CCGATGAG — lower, 0.173 ± 0.0124 E-score
- GAGATAGA — lower, 0.183 ± 0.00408 E-score
- ACGAATAT — lower, 0.179 ± 0.047 E-score
- CGTTATAC — lower, 0.204 ± 0.0355 E-score
- ATCATGTG — within error, 0.328 ± 0.0175 E-score
- CATTGCGG — lower, 0.222 ± 0.028 E-score
- CCGCCATA — lower, 0.209 ± 0.0131 E-score
- ATACAACG — lower, 0.152 ± 0.0326 E-score
- ATCCTCTC — within error, 0.264 ± 0.0756 E-score
- ATCGCTCA — lower, 0.192 ± 0.00955 E-score
- CGGGTATA — within error, 0.365 ± 0.00269 E-score
- AGGGGGTA — within error, 0.294 ± 0.0383 E-score
- CGGGTCTC — lower, 0.187 ± 0.0479 E-score
- CGGGGGTA — within error, 0.301 ± 0.0117 E-score
- AGGGTATA — within error, 0.407 ± 0.0114 E-score
- AAGGTATA — within error, 0.272 ± 0.131 E-score
- CGGGTATC — higher, 0.487 ± 0.00716 E-score
- TAGGTATA — within error, 0.382 ± 0.0292 E-score
- GGGGTAGA — lower, 0.158 ± 0.0407 E-score
- GCGGTATA — within error, 0.3752 ± 0.00298 E-score
- GGGGTATA — higher, 0.441 ± 0.0155 E-score
- TGATGCCA — lower, 0.152 ± 0.025 E-score
- ATAGGGCG — lower, 0.158 ± 0.0277 E-score
- AATATCTG — lower, 0.188 ± 0.0693 E-score
- CATGAAAG — lower, 0.157 ± 0.0184 E-score
- AGGGTATG — lower, 0.28 ± 0.0175 E-score
- AGGGTATC — higher, 0.4907 ± 0.00122 E-score
- AGGGTAAT — lower, 0.205 ± 0.0122 E-score
- CCATCCCC — lower, 0.203 ± 0.0814 E-score
- GTAATATA — lower, 0.226 ± 0.0387 E-score
- AGTGAGAT — within error, 0.306 ± 0.0146 E-score
- CGTGATAC — higher, 0.4798 ± 0.000721 E-score
- CGTGATAG — lower, 0.244 ± 0.00391 E-score
- AGTGATAT — higher, 0.451 ± 0.0283 E-score
- GGTGATAC — higher, 0.4856 ± 0.00178 E-score
- CGTGACAC — lower, 0.2472 ± 0.00208 E-score
- AGTGATAG — within error, 0.32 ± 0.0815 E-score
- AGTGACAC — within error, 0.354 ± 0.0169 E-score
- AGTGTGAT — lower, 0.247 ± 0.0427 E-score
